AGP1 TOR yeast: alters AGP1-GFP fluorescence in TOR pathway yeast screen | S. cerevisiae AGP1-GFP multiplex flow cytometry, 3 h; GFP as percent of DMSO wells | GFP response vs DMSO, % at 10 µM | 320,000 compounds, 0.02% hits;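 active = GFP response relative to DMSO above a set limit, near screen average plus 3 SD, cut at about 150% in these data; inconclusive = fewer than 70 cells counted for the yeast strain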;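 also: median GFP channel fluorescence of the gated AGP1 strain per well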
LAP4 TOR yeast: yeast TOR pathway LAP4-GFP modulation | S. cerevisiae LAP4-GFP multiplex, flow cytometry GFP, 3 h; median GFP as percent of DMSO wells | 320,000 compounds, 0.34% hits | GFP response vs DMSO, % at 10 µM | AID 2023;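 active = GFP response vs DMSO above a set limit, about the screen mean plus 3 SD, cut at about 150% in these data; inconclusive = under 70 cell events counted for the yeast strain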
MEP2-GFP yeast: alters MEP2-GFP fluorescence in TOR pathway yeast screen; S. cerevisiae MEP2-GFP strain, flow cytometry GFP, 3 h; 100% = DMSO control level; GFP response vs DMSO, % at 10 µM; 330,000 compounds, 0.51% hits; AID 2016;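 active = GFP response versus DMSO above a set limit, roughly screen mean plus 3 SD, cut at about 180% in these data; inconclusive = fewer than 70 cells counted for a yeast strain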;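 also: median GFP fluorescence of the barcode-gated MEP2-GFP cells per well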
CIT2-GFP yeast: modulators of TOR pathway CIT2-GFP in S. cerevisiae. S. cerevisiae CIT2-GFP strain, flow cytometry, 3 h; 100 means same as DMSO wells. GFP response vs DMSO, % at 10 µM. 320,000 compounds, 0.065% hits. AID 2029;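 active = GFP response relative to DMSO above a set limit, near the screen mean plus 3 SD, cut at about 150% in these data; inconclusive = Fewer than 70 cells measured for a yeast strain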;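 also: ratio of well median GFP fluorescence to mean of DMSO wells on the plate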
Efflux pump mplx: blocks antifungal efflux pumps in multiplex yeast assay; S. cerevisiae Candida pump triplex, Nile Red efflux; inhibition, % at 10 µM; 330,000 compounds, 0.44% hits; AID 485275;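 active = plate passing quality check with inhibition over a set limit, or well fluorescence over plate mean plus 4 SD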;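 also: Nile Red retained in pooled yeast measured as flow cytometry median fluorescence; 0% = buffer negative control and 100% = Enniatin B positive control; higher means more Nile Red kept so more efflux inhibition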
RPL19A-GFP yeast: yeast TOR pathway RPL19A-GFP modulation; S. cerevisiae RPL19A-GFP strain, flow cytometry, 3 h; hits give low values; percent response vs DMSO, % at 10 µM; 330,000 compounds, 0.3% hits;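 active = percent response vs DMSO below 50%; inconclusive = fewer than 70 events counted for the yeast strain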;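 also: median channel GFP fluorescence of the barcoded RPL19A-GFP strain; ratio of sample median GFP to plate DMSO average so 100% = DMSO; lower means less RPL19A-GFP as with rapamycin TOR inhibition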
Starred values were filed as active, the others as inactive; ? = inconclusive; . = not tested or not shown; [ ] = another dose, or the depositor's remark. Only some compounds are listed: those with a hit (about 1.3% of all), similar ones and a draw of the others.

SMILES	AGP1 TOR yeast	LAP4 TOR yeast	MEP2-GFP yeast	CIT2-GFP yeast	Efflux pump mplx	RPL19A-GFP yeast
COc1ccccc1NC(=O)c1nc[nH]c1C(=O)Nc1ccccc1OC	.	117.6	557.5*[may fluoresce violet]	?	0.1	42.3*[may fluoresce violet]
Cc1ccccc1CN(c1ccc(C(N)=O)cc1)S(C)(=O)=O	?	101.7	309.9*[may fluoresce violet]	?	0.0	16.7*[may fluoresce violet]
O=C(c1ccc2c(=O)n3c(nc2c1)CCCCC3)N1CCN(c2ccc([N+](=O)[O-])cc2)CC1	99.2	95.6	103.2	103.8	-0.2	97.2
COC(=O)NC1CCC(CC2CCC(NC(=O)OC)CC2)CC1 (stereo not given)	99.1	212.1*	698.3*	121.3	0.0	97.8
CNC(=O)c1cccc(NC(=O)c2cc(-c3ccccc3)nc3c2cnn3C(C)C)c1	98.0	103.2	98.4	85.0	0.5	98.9
CN(c1ccc(OCC(=O)OCC(=O)Nc2ccc(OC(F)F)cc2)cc1)S(=O)(=O)c1cccs1	102.0	108.9	105.7	103.3	0.1	101.5
CC(=O)c1ccc(N2CCN(S(=O)(=O)c3ccc4c(c3)CC(C)N4C(C)=O)CC2)cc1 (stereo not given)	17.1	85.6	120.8	86.0	-0.1	37.5*
COc1cc(C2N(Cc3ccccc3)CCN2Cc2ccccc2)ccc1OC(C)=O	?	84.1	496.9*[may fluoresce violet]	?	0.2	42.5*[may fluoresce violet]
CC(C)c1c(O)nc(SCC(=O)N2CCCCC2)[nH]c1=O	17.1	81.4	241.1*[may fluoresce violet]	?	0.0	65.8
Cc1cc(C(F)(F)F)cc(NNC(=O)NC(=O)c2ccccc2Cl)n1	96.5	102.0	95.1	88.1	0.2	95.3
OCC1(Cc2ccccc2)CCCN(Cc2ccc(-c3ccco3)cc2)C1 (stereo not given)	26.7	92.5	328.3*[may fluoresce violet]	?	-0.1	36.2*[may fluoresce violet]
O=C1CCN(C2CCN(Cc3nc(Cc4ccccc4F)no3)CC2)CCN1	101.7	101.9	97.8	95.4	-0.1	100.5
Cc1ccc(NC(=O)NCc2cccnc2)cc1C	104.9	98.8	105.3	104.5	0.1	107.4
c1ccc(C2CC(c3ccccc3)C(c3ccccc3)N2)cc1 (stereo not given)	97.0	86.9	118.5	107.4	0.3	100.4
Cc1cc(C)nc(/N=c2/ssnc2Cl)c1	99.8	188.3*	101.7	77.2	0.0	81.5
O=C1NC(=Nc2ccccc2Cl)S/C1=C\c1cccc([N+](=O)[O-])c1O	80.0	79.6	102.0	102.0	0.1	97.1
Cc1ccccc1OC1CCN(C(=O)C2CCC(=O)N(C3CCCC3)C2)CC1 (stereo not given)	105.3	155.6*	98.5	99.5	0.0	88.4
N#Cc1c(NCCCO)nc(-c2ccco2)c2c1CCCC2	17.2	102.9	243.5*[may fluoresce violet]	?	0.8	92.8
C#CCOCCOCCOCCNc1nc(N2CCN(C(=O)CCCCCCCCCCNC(=O)[C@H]([C@@H](C)CC)n3cc(CCCCN=C(N)N)nn3)CC2)nc(N2CCN(C(=O)CCCCCCCCCCNC(=O)[C@H](CCCN=C(N)N)n3cc(C[C@@H](C)CC)nn3)CC2)n1	93.4	164.9*	105.9	96.5	6.2*	74.7
CC(=O)c1cccc(NC(=O)CSc2nc(C3CC3)nc3ccccc23)c1	?	65.6	173.0	?	-0.1	32.1*[may fluoresce violet]
Cc1c(NC(=O)CN2CCN(C(c3ccccc3)c3ccccc3)CC2)c(=O)n(-c2ccccc2)n1C	?	93.8	487.4*[may fluoresce violet]	?	0.0	27.1*[may fluoresce violet]
COc1ccc(Nc2cc(C)nc(NCc3ccccc3)n2)cc1	106.2	103.2	101.8	105.6	0.0	98.7
O=C(CN1CCCCCC1)Nc1ccc(Br)cn1	100.5	106.8	95.6	97.2	-0.1	97.6
Nc1c(N(CCC2=CCCCC2)C(=O)CCCOc2ccccc2)c(=O)[nH]c(=O)n1Cc1ccccc1	108.4	99.3	103.4	111.4	-0.1	103.7
O=C(CN1CCCC1)Nc1cc(C(F)(F)F)cc(C(F)(F)F)c1	130.9	151.5*	124.8	98.3	-0.1	90.0
SMILES	AGP1 TOR yeast	LAP4 TOR yeast	MEP2-GFP yeast	CIT2-GFP yeast	Efflux pump mplx	RPL19A-GFP yeast
Cc1c(NC(=O)CN2CCN(c3ccccc3)CC2)c(=O)n(-c2ccccc2)n1C	.	103.1	94.0	103.2	0.0	90.2
Cc1c(NC(=O)Nc2ccc3c(c2)OCO3)c(=O)n(-c2ccccc2)n1C	160.7*	260.1*	224.5*	111.9	0.0	93.0
CC(C)c1cc(-c2cc(-c3ccc(Cl)cc3)on2)nc(NCC2CC2)n1	86.0	125.7	99.2	93.0	-0.1	96.4
CN(C)/C(=N\S(=O)(=O)c1ccccc1)c1ccc(Cl)cc1	99.0	105.4	112.5	99.2	-0.1	105.6
O=C(O)c1nnn(-c2cc(C(F)(F)F)cc(C(F)(F)F)c2)c1-c1ccccc1	96.0	97.5	104.6	106.9	0.0	104.4
c1ccc(N2OCC3Cn4c(nc5ccccc54)C32)cc1 (stereo not given)	83.8	130.3	95.5	95.7	-0.1	96.2
Cc1ccc(C)c(S(=O)(=O)N2CCCCC2CCNC(=O)C(=O)NCc2ccncc2)c1 (stereo not given)	95.2	98.9	102.0	95.8	0.1	93.7
O=C(Nc1cccc(Cl)c1N1CCCC1)c1ccc([N+](=O)[O-])o1	80.8	211.2*	82.4	66.9	-0.1	82.1
CC(C)[C@H](NC(=O)c1ccco1)C(=O)OCC(=O)Nc1ccc(Cl)c(S(=O)(=O)N(C)C)c1	?	59.3	178.0*[may fluoresce violet]	?	0.4	21.5*[may fluoresce violet]
Clc1ccc(Nc2nc(-c3cccnc3)cs2)cc1	.	108.8	114.4	121.2	-0.2	104.3
O=C(Nc1cccc(-c2ccc(N3CCCCC3)nn2)c1)C(F)(F)F	21.8	100.9	550.7*[may fluoresce violet]	?	0.4	50.2
CNC(=O)c1[nH]cnc1C(=O)Nc1ccccn1	154.5*[may fluoresce green]	430.4*[may fluoresce green]	621.6*[may fluoresce green]	434.6*[may fluoresce green]	0.2	155.4
COc1ccc(-c2csc(N(CC(C)C)C(=O)c3ccco3)n2)cc1	150.4*	99.7	106.1	99.7	-0.2	109.7
NS(=O)(=O)c1ccc(N2N=C(c3ccccc3)CC2c2cccc(F)c2)cc1 (stereo not given)	81.7	94.0	99.5	85.7	0.3	96.2
CC(C)N(Cc1cc2ccccc2[nH]c1=O)C(=O)c1cccc([N+](=O)[O-])c1	?	97.0	318.7*[may fluoresce violet]	?	0.2	44.0*[may fluoresce violet]
CN1CCc2nc3sc(C(=O)C45CC6CC(CC(C6)C4)C5)c(N)c3cc2C1	24.5	119.6	257.4*[may fluoresce violet]	?	-0.2	72.8
COc1ccc(S(=O)(=O)N2CCOC2CNC(=O)C(=O)NCC(C)C)cc1 (stereo not given)	101.5	96.4	97.5	105.3	-0.4	97.3
COC(=O)C[C@H]1c2ccccc2S(=O)(=O)N1C(C)C	99.2	94.4	97.8	105.3	-0.1	96.0
